# Source: ChEMBL document CHEMBL4513216, “Probing the Open Global Health Chemical Diversity Library for Multistage-Active Starting Points for Next-Generation Antimalarials” (ACS Infect Dis, 2020)
# Screen size: about 68,000 compounds; about 2,700 (4%) showed an effect of 50% or more. Shown is part of a subset that was picked to be rich in strong results.
# Test system: Plasmodium berghei
# Experiment: Screen against P. berghei liver stage (PbLuc), transformed with Luciferase, at 2uM
# Assay type: functional, HepG2
# Settings: tested at 2 uM
row,Structure (SMILES),INHIBITION [%]
1,CCN(Cc1cccc(-c2ccncc2)c1)S(C)(=O)=O,63.1
2,Cc1ccc(CN2CCOCC2)cc1NCc1ccsc1,52.85
3,Cc1cc(CN2CCC(N(C)Cc3noc(C4CC4)n3)C2)no1 (stereo not drawn),-17.31
4,O=C1CC(c2ccc(C(=O)O)cc2)c2ncn(-c3ccccc3)c2N1 (stereo not drawn),-29.53
5,CNc1ncc(CN2CCC(CCc3ccccc3)CC2)cn1,49.87
6,O=S(=O)(N1CCOCC1)N1CCC(Oc2cnccn2)CC1,-7.91
7,CCN(c1ccc(C(=O)N2CCCC(C)C2)cc1)S(=O)(=O)CC (stereo not drawn),-2.82
8,COc1ccc(CN(C)C(=O)CN2CC(n3cc(C)cn3)C2)cc1F,-6.33
9,Cc1nc(C2CCCN(C(=O)C3=NN(C(C)C)C(=O)CC3)C2)no1 (stereo not drawn),21.24
10,COCCN1CCN(c2ccc(CN(C)C)cn2)CC1,-0.85
11,COc1ccc2c(c1)CCCN2Cc1nc2c(cnn2C)c(=O)[nH]1,-70.71
12,Cc1noc(C)c1CCC(=O)N1CCCCC1CNS(C)(=O)=O (stereo not drawn),-3.46
13,COCCn1cc2c(n1)C(CNC(=O)c1cc(C)[nH]c1C)OCC2 (stereo not drawn),60.14
14,CCc1ccc(C(=O)NCCNc2ncccn2)cc1,56.02
15,Cc1cc(CNCC2(O)CCOCC2)ccc1Br,-6.29
16,COc1ccc(C[C@H]2CN(C(=O)CS(C)(=O)=O)CC[C@H]2OC)cc1,39.18
17,CN1[C@@H](C(=O)NCC2CC2)C[C@H]2CN(Cc3ccsc3)C[C@H]21,1.29
18,CCOc1cccc(C(=O)N2CCN(c3nccc(OC)n3)CC2)c1,8.37
19,CN(CCC(O)c1ccccc1)c1cc(N2CCOCC2)ncn1 (stereo not drawn),-3.38
20,COCCN1CCC(CNC(=O)C2(c3cccc(Cl)c3)CC2)C1 (stereo not drawn),56.02
21,O=C(O)[C@]12CCCN(CC3CCOC3)C[C@H]1CN(c1ncccn1)C2 (stereo partly drawn),13.16
22,CCS(=O)(=O)N1Cc2ncn(CC3CC3)c2C(COC)C1 (stereo not drawn),26.19

row,Structure (SMILES),INHIBITION [%]
1,CC(C)(C)c1ncc(CNCC2CCCn3ccnc32)s1 (stereo not drawn),52.98
2,CNC(=O)C1CN(c2ccnc(C)n2)CCN1Cc1ccccc1 (stereo not drawn),-10.89
3,CCC(NC(=O)c1cnc(N(C)C)nc1C)c1ccncc1 (stereo not drawn),57.34
4,COCC1Cn2nnc(-c3cnn(C)c3)c2CN1Cc1ccsc1 (stereo not drawn),33.14
5,CC(C)C(c1cccnc1)N(C)C(=O)Cc1ccc(O)cc1 (stereo not drawn),39.44
6,CC1CN(Cc2ccccc2)CCCN1CCCS(C)(=O)=O (stereo not drawn),53.99
7,Cc1cccc(CN2CCCC23CCNC3)n1 (stereo not drawn),63.89
8,Cc1cccc(C(=O)N2CCC3(CC2)CC(c2cnn(C)c2)CO3)c1 (stereo not drawn),11.79
9,COc1cc(F)c(S(=O)(=O)N2CCN(C)Cc3ccccc32)cc1OC,-50.8
10,CCOCC(O)CN1CCN(C(=O)c2cnc3n[nH]c(C)c3c2)CC1 (stereo not drawn),21.89
11,CCOCc1cccc(S(=O)(=O)Nc2ncc(C)s2)c1,44.59
12,Cn1cnc2ccc(NC(=O)CCCn3cccn3)cc2c1=O,25.61
13,Cc1noc(C)c1S(=O)(=O)N(CC(N)=O)CC(C)C,23.08
14,CCN(CC)CCCNC(=O)c1nn(CC)cc1Cl,24.34
15,c1ccc(-c2nc(CN3CCCC(Cn4cncn4)C3)cs2)cc1 (stereo not drawn),-37.28
16,c1ccc2oc(CCCN3CCOC(Cn4cccn4)C3)nc2c1 (stereo not drawn),14.11
17,O=C(NC1CC1)N1CCn2c(Cn3cccn3)cnc2C1,53.08
18,COc1cc(C(=O)O)cc(I)c1OCC(=O)NCCc1ccccc1,56.69
19,Cc1cnn(C2CCCN(C(=O)c3ccc(N4CCCC4)nn3)C2)c1 (stereo not drawn),-104.9
20,CNC(=O)C1(C)CCCN1Cc1cnn(C)c1C (stereo not drawn),18.15
21,CN(C)C(C(=O)N1CCCC1)c1ccccc1F (stereo not drawn),-12.23
22,O=C(NCCN1CCOCC1)C1=NOC2(CCN(Cc3nccs3)C2)C1 (stereo not drawn),50.9

row,Structure (SMILES),INHIBITION [%]
1,CCS(=O)(=O)NCc1cccnc1N1CCCC(O)C1 (stereo not drawn),-5.31
2,O=C(c1ccco1)N1C[C@@H]2CCN(c3cccnc3)C[C@@H]2C1,-19.54
3,Cc1cccc(C2(CNC(C)c3nnc(C)o3)CCCC2)c1 (stereo not drawn),38.96
4,Fc1cccc(Nc2nc(N3CCCC3)nc3c2CNCC3)c1,32.67
5,CCC[C@@H]1CN(Cc2c[nH]nc2-c2ccc(OC)cc2)C[C@H]1NC(C)=O,42.4
6,COc1cccc(C(=O)N2CCCC(CNS(C)(=O)=O)C2)c1 (stereo not drawn),2.74
7,CC(C)(C)c1nnc(CN2CCCC(Cn3cncn3)C2)o1 (stereo not drawn),15.31
8,CCCOc1ncccc1CNc1nnc(C)c(C)c1C#N,42.12
9,COCc1cc(N(CC(F)F)C2CC2)n2ncnc2n1,3.59
10,CC(C)COCC1CN(Cc2ccoc2)Cc2ncn(C)c21 (stereo not drawn),-13.32
11,CC(C)(C)c1coc([C@@H]2COCCN2Cc2c[nH]c3ccccc23)n1,27.44
12,N#Cc1cc(F)ccc1NCc1ccc(Cn2cncn2)cc1,53.99
13,CN1CCC(N(Cc2ccncc2)Cc2nc3c(s2)CCCC3)CC1,-1.15
14,CC(=O)N1CCC2(CCCN(S(=O)(=O)c3ccccc3)C2)C1 (stereo not drawn),52.36
15,Cc1noc(C(C)C)c1C(=O)NCCCN1CCCCCC1=O,77.68
16,CC(C)N1CCC(c2nc3ccc(-c4ccnn4C)cn3n2)CC1,51.94
17,Cc1cnc(CN2CCCC(c3cc(C)[nH]n3)C2)cn1 (stereo not drawn),43
18,CC1CCN(C(=O)[C@@H]2C[C@H]3OCC[C@H]3N(Cc3ccoc3)C2)CC1,23.1
19,CN1CCC(c2nc3ccc(-c4ccccc4)cn3n2)CC1,54.56
20,COc1ccc(C(C(=O)O)N2CCC(O)(c3cccnc3)CC2)cc1Cl (stereo not drawn),55.39
21,CCN(C)C(=O)c1ccc2c(c1)C(c1nc[nH]n1)CN2S(C)(=O)=O (stereo not drawn),53.55
22,CN(Cc1cccnc1)C1CCCN(Cc2noc(C3CC3)n2)C1 (stereo not drawn),42.12

row,Structure (SMILES),INHIBITION [%]
1,O=C(CCc1nc(C2CC2)no1)c1ccc(F)c(F)c1,-44.84
2,COc1ccc(CC2CN(C(=O)c3coc(C)n3)CCO2)cc1 (stereo not drawn),-10.03
3,c1ccc(CCN2CCCC2c2cccc(Nc3nccs3)n2)cc1 (stereo not drawn),30.29
4,NCC1[C@H]2CN(CCc3ccccc3)C[C@@H]12 (stereo partly drawn),-7.41
5,COc1cc(C#N)ccc1OCC(=O)NS(=O)(=O)c1ccccc1,-0.89
6,COc1cc2c(cc1-c1nc3c(cnn3C)[nH]1)OCO2,21.97
7,CCOC(=O)[C@]12CCCN(Cc3cccs3)C[C@H]1CN(C(C)=O)C2,-12.74
8,Cc1nnc(SC2CCN(c3sccc3C#N)C2=O)[nH]1 (stereo not drawn),6
9,Cc1cnn(CC2CCCCN2C(=O)CN(C)C2CC2)c1 (stereo not drawn),21.31
10,COCc1nc(C(=O)NS(=O)(=O)c2cc(C)ccc2C)cs1,25.74
11,Cn1nc(Cn2cccc2)c2c1CN(Cc1ccoc1)C2,50.32
12,COCCO[C@H]1CCN(C(=O)c2cc(C)on2)[C@H]1Cc1ccccc1,62.46
13,CCC(=O)NC(C)c1ccccc1C (stereo not drawn),-6.19
14,CN(C)C(=O)N1CCO[C@@H]2CC(COCc3cccnc3)C[C@H]21 (stereo partly drawn),20.01
15,Cc1nc(C2CCCN2Cc2ccon2)no1 (stereo not drawn),1.63
16,CCc1noc(C(C)N2CCN(Cc3cnc(C)cn3)CC2)n1 (stereo not drawn),-1.29
17,COc1cccc(CN(C)Cc2ccc(C#N)cc2)c1OC,10.52
18,CC(C)(O)CCc1cccc(C(=O)N2CCC[C@H]2C(N)=O)c1,6.26
19,O=C1N(CCCc2ccccc2)CCCC12CCN(C(CO)CO)C2 (stereo not drawn),7.13
20,O=S(=O)(NC1CCC12CCN(CC1CCOCC1)CC2)c1ccccc1 (stereo not drawn),51.36
21,Cc1nnc(N2CC[C@H]3C[C@@H](C(=O)NC4CCCC4)O[C@H]3C2)s1,-21.74
22,CCOC(=O)CNC(=O)NCc1cc(C)n(-c2ccccc2OC)c1C,7.91

row,Structure (SMILES),INHIBITION [%]
1,Cc1cc(C)n(CC(C)NC(=O)C2(c3ccccc3F)CC2)n1 (stereo not drawn),-45.89
2,COCC(=O)N1CCC2(C1)c1ccccc1S(=O)(=O)N2CC1CC1 (stereo not drawn),-11.81
3,CN(C)C[C@H]1OC[C@@H]2CCN(C(=O)c3cccn3C)C[C@@H]21,8.65
4,CNC(=O)CN1C(=O)CCC12CCCN(CCc1ccccc1)C2 (stereo not drawn),0.2
5,COC(=O)C1CN(CC(=O)Nc2ccccc2Cl)c2ccccc21 (stereo not drawn),57.34
6,Cc1ncc2c(c1CNC(=O)C1(C)CCCO1)CCNC2 (stereo not drawn),21.72
7,COc1ccc(C[C@H]2CN(C(=O)c3cscn3)CC[C@@H]2OC)cc1,-6.39
8,CCCC1CCCN(C(=O)Nc2cccnc2OC)CC1 (stereo not drawn),0.73
9,O=C(Cc1cccs1)N1CCCC(CNS(=O)(=O)Cc2ccccc2)C1 (stereo not drawn),-40.36
10,CC(C)Oc1cc(N2CCC(N3CCC(O)CC3)CC2)nc(N)n1,2.39
11,O=C(Cc1ccsc1)N1C[C@@H]2OCCN(c3cnccn3)[C@@H]2C1,21.42
12,CC(=O)N(C)Cc1ccccc1NCc1c(C)noc1C,47.68
13,CCC(CC)c1cc(CNC(=O)N2CCOC(C)C2)on1 (stereo not drawn),-40.76
14,Cc1cc(CN2CCN(CC3CC3)[C@@H]3CS(=O)(=O)C[C@@H]32)cc(C)c1O,25.45
15,O=C1CCC2(CCCN(C(=O)c3ccccn3)CC2)N1 (stereo not drawn),28.2
16,Cc1ncsc1C(=O)NC1CCN(Cc2cccc3c2OCCO3)CC1,21.83
17,CN(C)c1ccc(C(=O)NCc2cccnc2-n2cncn2)cc1F,20.19
18,CC(C)=CCN1C(=O)[C@@H]2CC[C@H]1CN(Cc1cccnc1N)C2,16.01
19,CC(=O)N1CCN(C(=O)CN2CCCC2c2c(C)nn(C)c2C)CC1 (stereo not drawn),60.6
20,O=C(c1ccoc1)N1CCc2ncnc(NCc3ccccn3)c2CC1,1.01
